PubChem BioAssay AID504339 (National Center for Advancing Translational Sciences (NCATS), 2011)
Among all 390,000 compounds or so, about 17,000 (4.4%) were called active. A call without a number means that no potency is given here. Not shown: some 8% with an inconclusive outcome. Calls come from the whole dose curve; as a rule, active = well fitted inhibition curve with a large enough effect; inconclusive = small, poorly fitted or top-dose-only effect; inactive = no such curve, though single readings can be large or run the other way. The full list was thinned out, with actives kept by preference.

What follows are molecules tested against Lysine-specific demethylase 4A (Homo sapiens) (UniProt O75164) (assay: qHTS Assay for Inhibitors of JMJD2A-Tudor Domain). Settings: AlphaScreen JMJD2A-Tudor / H3K4me3 peptide binding; series mostly up to 114 µM.
Note: nearly all actives have a fitted effect of over 50% in size.
Potency is the fitted concentration of half-maximal effect.

Sequence of Lysine-specific demethylase 4A (Homo sapiens) (O75164 whole entry, looked up, the tested form may be a part): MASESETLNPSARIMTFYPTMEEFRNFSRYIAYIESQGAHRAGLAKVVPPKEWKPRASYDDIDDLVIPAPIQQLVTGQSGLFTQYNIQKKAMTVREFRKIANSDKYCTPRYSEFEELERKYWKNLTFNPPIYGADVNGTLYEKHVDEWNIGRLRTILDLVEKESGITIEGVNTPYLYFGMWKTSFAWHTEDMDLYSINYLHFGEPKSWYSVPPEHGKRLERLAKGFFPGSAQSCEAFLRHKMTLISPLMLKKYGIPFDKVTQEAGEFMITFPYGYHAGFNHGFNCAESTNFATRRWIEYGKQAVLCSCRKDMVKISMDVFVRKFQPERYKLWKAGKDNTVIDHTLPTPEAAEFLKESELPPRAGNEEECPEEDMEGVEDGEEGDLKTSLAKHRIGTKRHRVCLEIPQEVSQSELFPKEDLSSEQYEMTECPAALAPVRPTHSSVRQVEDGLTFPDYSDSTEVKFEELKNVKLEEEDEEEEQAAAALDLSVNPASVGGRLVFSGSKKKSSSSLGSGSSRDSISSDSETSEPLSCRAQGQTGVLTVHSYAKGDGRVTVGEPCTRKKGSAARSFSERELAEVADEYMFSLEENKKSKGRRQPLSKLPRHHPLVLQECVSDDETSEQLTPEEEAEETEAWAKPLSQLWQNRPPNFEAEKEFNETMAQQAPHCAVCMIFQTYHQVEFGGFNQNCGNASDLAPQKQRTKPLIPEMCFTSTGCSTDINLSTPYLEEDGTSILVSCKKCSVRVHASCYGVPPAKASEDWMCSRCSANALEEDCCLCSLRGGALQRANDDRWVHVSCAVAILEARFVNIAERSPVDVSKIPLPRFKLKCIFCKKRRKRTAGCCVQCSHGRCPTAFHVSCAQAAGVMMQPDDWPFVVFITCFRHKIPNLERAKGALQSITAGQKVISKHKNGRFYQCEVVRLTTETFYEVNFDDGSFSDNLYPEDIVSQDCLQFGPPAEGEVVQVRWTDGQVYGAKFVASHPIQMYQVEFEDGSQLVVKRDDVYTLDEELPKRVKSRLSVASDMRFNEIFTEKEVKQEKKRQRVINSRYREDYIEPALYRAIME

| SMILES | Potency | activity change, negative = inhibition |
| --- | --- | --- |
| CCCN(CCC)CCCNC(=O)Cn1ncc2c3ccccc3n(Cc3ccccc3)c2c1=O | inactive |  |
| O=C(NCCc1ccccc1)c1ccc2c(c1)N(Cc1ccccc1)C(=O)c1ccccc1S2(=O)=O | inactive |  |
| CCOc1ccc(-c2n[nH]c(=S)n2/N=C/c2cc3c(cc2[N+](=O)[O-])OCO3)cc1 | 17.8 µM (active) |  |
| CCOC(=O)c1ccc(NC(=O)CSc2nc3c([nH]c4ccccc43)c(=O)n2C)cc1 | inactive |  |
| c1ccc2cc(OCCN3CCCC3)ccc2c1 | 7.94 µM (active) |  |
| CCCN(CCC)CCCNC(=O)Cn1cc2c(n1)-c1c(oc(C(=O)N3CCCC3)c1C)CC2 | inactive |  |
| Cc1ccccc1CSc1nc2c([nH]c3ccccc32)c(=O)n1C | inactive |  |
| COc1cc(CNCCSc2nnnn2C)ccc1OCc1c(F)cccc1Cl | inactive |  |
| O=C1CCc2cc(S(=O)(=O)Nc3cccc(Oc4ccccc4)c3)ccc2N1 | inactive |  |
| CCN1/C(=C/c2ccc3ccc(C)cc3[n+]2CC)Sc2ccccc21 | 89.1 µM (active) |  |
| Cc1ccc(NC(=S)N(Cc2ccco2)C(C)c2cccs2)cc1 (centres undefined) | inactive |  |
| COc1cc(NC(=O)Cn2c(=O)n(Cc3ccco3)c(=O)c3oc4ccccc4c32)cc(OC)c1 | inactive |  |
| COc1ccc2c(c1)CCc1c(C(=O)Nc3cc(C)ccc3O)noc1-2 | inactive |  |
| CCc1ccc(NC(=O)c2cc(S(=O)(=O)NC3CCCCCC3)ccc2F)cc1 | inactive |  |
| N#Cc1nc(Nc2cccc(Cl)c2)nc(NC2CCCC2)n1 | inactive |  |
| COc1ccc(-c2cc(-c3ccccc3)nc3c2COc2ccc(Cl)cc2-3)cc1 | inactive |  |
| Cc1ccc(NC(=O)Cc2ccc(NC(=O)N3CCCCc4ccccc43)cc2)cc1 | inactive |  |
| CCCc1cc(=O)n2[nH]c(NCc3ccc(CC)cc3)nc2n1 | inactive |  |
| O=C(CC1SC(N2CCOCC2)=NC1=O)Nc1ccccc1F (centres undefined) | inactive |  |
| Cc1cccc(C)c1NC(=S)N1CCCCCC1 | inactive |  |
| COc1ccc(N2CCN(Cc3ccc(Br)s3)CC2)cc1 | 3.55 µM (active) |  |
| COc1cccc(NC(=O)CSc2cc(=O)n(C)c3ccc(Cl)cc23)c1 | inactive |  |
| CC(=O)c1nn(-c2ccc(OC(F)(F)F)cc2)nc1Nc1ccccc1 | inactive |  |
| O=C(Cn1cc(SCc2ccccc2)c2ccccc21)N1CCCCC1 | inactive |  |
| Cc1ccc(-c2nn(CCC(=O)Nc3ccc(Cl)c(Cl)c3)c(=O)c3ccccc23)cc1 | inactive |  |

| SMILES | Potency | activity change, negative = inhibition |
| --- | --- | --- |
| CCOC(=O)c1c(C)n(S(=O)(=O)c2ccc(C)cc2C)c2ccc(NS(=O)(=O)c3ccc(C)cc3C)cc12 | inactive |  |
| COc1ccccc1OCCCCCCN1CCN(C)CC1 | inactive |  |
| CC1CCCC(N2CCN(C(=O)c3ccc(F)cc3)CC2)C1 (centres undefined) | 10 µM (active) |  |
| CCOC(=O)c1c(C)[nH]c(C)c1S(=O)(=O)N1CCC(C(=O)Nc2ccc(C)c(Cl)c2)CC1 | inactive |  |
| COc1ccc(-c2nc3c(c(SCC(=O)Nc4ccc(C(=O)O)cc4)n2)Cc2ccccc2O3)cc1 | 35.5 µM (active) |  |
| Cc1ccc(Cn2c(CCCNC(=O)C3CCCCC3)nc3ccccc32)cc1 | inactive |  |
| Cc1ccc(-n2c(=O)c3cccnc3n2CC(=O)Nc2ccccc2C(F)(F)F)cc1C | inactive |  |
| COc1ccc(-c2nc(SCC(=O)N3CCCC3)n[nH]2)cc1 | inactive |  |
| COc1cccc(CC(=O)OCC(=O)NCc2ccc3c(c2)OCO3)c1 | inactive |  |
| CCN(Cc1ccccc1)S(=O)(=O)c1ccc2c(c1)CCCN2C(C)=O | inactive |  |
| COC(=O)COc1ccc2c(c1C)O/C(=C\c1ccco1)C2=O | inactive |  |
| O=C(CCN1CCc2ccccc2C(O)(c2ccccc2)C1)c1ccc2c(c1)OCCO2 (centres undefined) | 79.4 µM (active) |  |
| COc1cccc(CN2CCNC(=O)C2CC(=O)N(C)CCc2ccccn2)c1 (centres undefined) | inactive |  |
| C=CCNC(=O)c1ccc2nc(-c3ccco3)c(-c3ccco3)nc2c1 | inactive |  |
| COc1ccc(-n2c(-c3ccc(OC)c(OC)c3)n[nH]c2=S)cc1 | 1.26 µM (active) |  |
| Cc1ccc(CN2COc3cc(C)c4c(oc(=O)c5ccccc54)c3C2)cc1 | inactive |  |
| COc1ccc(-c2nc(=N)sn2-c2ccccc2)cc1 | 5.62 µM (active) |  |
| Cc1cccc(N2CCN(C(=O)CCn3c(=O)c4cccn4c4cccnc43)CC2C)c1 (centres undefined) | inactive |  |
| O=C(c1cc(-c2ccc(Cl)cc2)on1)N1CCN(c2ccccc2)CC1 | inactive |  |
| CCCS(=O)(=O)C(=C1Nc2ccccc2N1)S(=O)(=O)CCC | inactive |  |
| O=C(Nc1nc(-c2ccco2)c(-c2ccco2)s1)c1ccco1 | 50.1 µM (active) |  |
| Cn1cc(S(=O)(=O)N2CCCCCC2)cc1C(=O)N1CCN(c2ccc(F)cc2)CC1 | inactive |  |
| CCCSc1nc2sc3c(c2c(=O)n1-c1cccc(Br)c1)CC(C)(C)OC3 | inactive |  |
| Cc1cc(C)c2oc(C(=O)Nc3ccc(S(=O)(=O)N(C)c4ccccc4)cc3)cc(=O)c2c1 | inactive |  |
| CCc1ccccc1NC(=O)N1CCN(C(=O)c2nsc3ccccc23)CC1 | inactive |  |

| SMILES | Potency | activity change, negative = inhibition |
| --- | --- | --- |
| CCCc1cc(-c2n[nH]c(=S)n2CC)c2ccccc2n1 | 79.4 µM (active) |  |
| CCOc1ncccc1C(=O)NNC(=O)c1cccc(S(=O)(=O)Nc2ccccc2OC)c1 | inactive |  |
| Cc1cccc(C)c1OCCN1CCOCC1 | 28.2 µM (active) |  |
| CCN(CCCNC(=O)c1cc2c(=O)n(CC)c3ccccc3c2s1)Cc1ccccc1 | inactive |  |
| COc1cccc2sc(NNC(=O)c3nc4ccccc4s3)nc12 | 50.1 µM (active) |  |
| CCOc1ccc(S(=O)(=O)N2CCCCCC2)c2ccccc12 | inactive |  |
| O=C(c1ccco1)N(Cc1cccs1)c1ccc(O)cc1 | inactive |  |
| COc1ccc(CNC(=O)COCc2cc(-c3cccs3)on2)cc1OC | inactive |  |
| COc1ccc(Br)cc1/C=N/Nc1ccc(S(=O)(=O)Nc2ccccc2C(=O)O)cc1[N+](=O)[O-] | 17.8 µM (active) |  |
| Nn1c(SCC(=O)Nc2nccs2)nncc1=O | 28.2 µM (active) |  |
| CC1(C)N=C(SCc2ccccc2Cl)c2ccccc2N1 | inactive |  |
| COc1ccc(C2Nc3ccccc3C(=O)N2Cc2ccco2)cc1COc1cccc(NC(C)=O)c1 (centres undefined) | 50.1 µM (active) |  |
| CCNS(=O)(=O)c1cc(-c2nnc(Nc3cccc(C(F)(F)F)c3)c3ccccc23)ccc1C | inactive |  |
| COc1ccc(C2Nc3ccccc3C(=O)N2Cc2ccc(Cl)cc2)cc1COc1ccc(NC(C)=O)cc1 (centres undefined) | inactive |  |
| CCOC(=O)c1c(NC(=O)CSc2nnc(CN3CCOCC3)n2C)sc2c1CCCC2 | inactive |  |
| CCOC(=O)c1ccc(N2C(=O)c3n[nH]c(C)c3C2c2ccc(O)c(OC)c2)cc1 (centres undefined) | inactive |  |
| COC(=O)c1ccccc1NS(=O)(=O)c1ccc2c(c1)CCCN2C(C)=O | inactive |  |
| O=c1cc(COc2cccc(C(F)(F)F)c2)nc2sc3c(n12)CCCC3 | inactive |  |
| O=C(NCC1CCN(Cc2ccccc2Cl)CC1)Nc1cccc(Cl)c1 | inactive |  |
| CCN(CC)S(=O)(=O)c1ccc2c(c1)c(=O)c(C(=O)N1CCN(c3cccc(Cl)c3)CC1)cn2C | inactive |  |
| CCCCCn1c(=O)[nH]c2cc(C(=O)Nc3ccc(F)cc3)ccc2c1=O | inactive |  |
| COC(=O)CCNC(=O)c1ccc2[nH]c(C)c(C)c2c1 | inactive |  |
| COc1cc2nc(NCC(C)c3ccccc3)n3nc(-c4ccccc4)nc3c2cc1OC (centres undefined) | inactive |  |
| CCn1c(CSCc2c(Cl)cccc2Cl)n[nH]c1=S |  | -16.5% [at 11.4 µM] (inactive) |
| COCCN(Cc1ccco1)C(=O)Cn1ncc2c([nH]c3ccccc32)c1=O | inactive |  |

| SMILES | Potency | activity change, negative = inhibition |
| --- | --- | --- |
| Cc1cccc(-c2nc(SCc3ccc(Br)cc3)n3[nH]c(=O)cc3n2)c1 | inactive |  |
| Cc1cc(C)nc(S/C=C/C(=O)c2ccccc2)n1 | inactive |  |
| COc1ccc(-c2ccc(CNCCCN3CCOCC3)o2)cc1Cl | inactive |  |
| Cc1cc2c(cc1C)N(C(=O)CN1C(=O)c3ccccc3C1=O)C(C)(C)c1ssc(=S)c1-2 | 39.8 µM (active) |  |
| Cc1ccc(COc2ccc(/C=N/NC(=O)CN3CCCCC3)cc2)cc1 | inactive |  |
| CC(CN1CCCCC1)OC(=O)c1ccccc1Cl (centres undefined) | inactive |  |
| COc1ccc(C2C(=O)N(C3CCCCCC3)CC(=O)N2CCc2ccc(Cl)cc2)cc1OC (centres undefined) | inactive |  |
| CCC(=O)Nc1nc(C)c(C(=O)Nc2cccc(Cl)c2)s1 | inactive |  |
| O=C(COc1ccccc1F)Nc1ccc(C(=O)OCc2cc(=O)n3nc(C4CC4)sc3n2)cc1 | inactive |  |
| C#CCOCCOCCOCCNc1nc(N2CCN(C(=O)[C@H](CCCCN)n3cc([C@@H](N)C(C)CC)nn3)CC2)nc(N2CCN(C(=O)[C@H](Cc3ccc(O)cc3)n3cc([C@@H](N)C(C)CC)nn3)CC2)n1 (some centres undefined) | 44.7 µM (active) |  |
| Brc1ccccc1C1N=C(c2ccccc2)NO1 (centres undefined) | inactive |  |
| Cc1nc(-c2ccccc2)sc1C(=O)/C=C/N(C)C | 44.7 µM (active) |  |
| Cc1ccccc1CNC(=O)CSc1nnc(C)c2c(C)n(-c3ccccc3)nc12 | inactive |  |
| CCN(CC)c1nn2c(=O)c(C(=O)NCCc3ccccc3)cnc2s1 | inactive |  |
| Cc1ccc(C(=O)N2c3ncnn3C3(CCCCC3)[C@@H]3CCCC[C@@H]32)cc1 | inactive |  |
| CC1CCN(CC(=O)Nc2nccs2)CC1 | inactive |  |
| CCc1cnc2c(c1SCC(=O)c1ccccc1)c(=O)n(C)c(=O)n2C | inactive |  |
| CC1=C(C(=O)N2CCN(c3cccc(C(F)(F)F)c3)CC2)C2(CCCCC2)OC1=O | inactive |  |
| COc1ccc(CCNC(=O)c2ccc(-n3c(C)cc4c3CCCC4)cc2)cc1OC | inactive |  |
| COc1ccc(N2C(=O)C(CC(=O)Nc3ccccc3)N(Cc3ccc(OC)c(OC)c3)C2=O)cc1 (centres undefined) | inactive |  |
| Cc1cccc(OCC(=O)N(Cc2ccc(C(C)C)cc2)Cc2ccco2)c1C | inactive |  |
| CCCCn1cc(S(=O)(=O)c2ccc(OCC)cc2)c(=O)c2cc(OC)c(OC)cc21 | inactive |  |
| CCn1c(SCC(=O)Nc2ccc3c(c2)OCCO3)nnc1-c1ccncc1 | inactive |  |
| CN(C)c1ccc(/C=C/C(=O)c2ccc(C(C)(C)C)cc2)cc1[N+](=O)[O-] | 11.2 µM (active) |  |
